# Experiments:
# Assay in all cases: DAPPL (digital affinity profiling via proximity ligation, sequencing); 10 mM Tris-HCl pH 7.5, 50 mM NaCl, 1 mM DTT, 4% glycerol, room temperature, 30 min; GST-TFs on glutathione beads, 16-mer random dsDNA library, 0.1% formaldehyde crosslink after washing; high values mean tight binding
# Details in all cases: protein: recombinant; tags: N-terminal GST; dsDNA, one strand shown
# FLI1 = biological target: T1, FLI1 (Homo sapiens, UniProt Q01543 1-452)
# T1 sequence: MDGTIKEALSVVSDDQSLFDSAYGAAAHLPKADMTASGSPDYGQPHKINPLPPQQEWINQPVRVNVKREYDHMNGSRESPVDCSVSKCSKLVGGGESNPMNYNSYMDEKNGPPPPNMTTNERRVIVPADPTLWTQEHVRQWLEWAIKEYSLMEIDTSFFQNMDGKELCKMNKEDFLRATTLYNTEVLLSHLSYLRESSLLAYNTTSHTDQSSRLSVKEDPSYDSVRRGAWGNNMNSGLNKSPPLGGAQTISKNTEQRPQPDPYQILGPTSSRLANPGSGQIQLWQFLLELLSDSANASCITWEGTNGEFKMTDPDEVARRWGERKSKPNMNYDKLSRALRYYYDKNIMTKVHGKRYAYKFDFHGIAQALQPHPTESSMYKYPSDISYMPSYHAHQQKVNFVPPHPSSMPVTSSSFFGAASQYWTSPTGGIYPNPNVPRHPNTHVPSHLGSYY
# Summary of the method: (§1)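 Sequencing on an Illumina NextSeq500 followed washing, crosslinking with 0.1% formaldehyde, proximity ligation (BsaI/T4 ligase, 1 h, 37 °C) and PCR amplification of pools that had been incubated for 30 min at room temperature with 200 nmole of a random double-stranded 16-mer DNA library in Tris/NaCl/DTT/glycerol buffer. Each pool held DNA-barcoded human transcription factors, expressed in yeast as GST fusions and captured on glutathione beads, plus a tag-only sample. Binding signal is a hexamer's read frequency for a factor divided by its frequency in the tag-only sample.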
# GABPA = biological target: T2, GABPA (Homo sapiens, UniProt Q06546 1-454)
# T2 sequence: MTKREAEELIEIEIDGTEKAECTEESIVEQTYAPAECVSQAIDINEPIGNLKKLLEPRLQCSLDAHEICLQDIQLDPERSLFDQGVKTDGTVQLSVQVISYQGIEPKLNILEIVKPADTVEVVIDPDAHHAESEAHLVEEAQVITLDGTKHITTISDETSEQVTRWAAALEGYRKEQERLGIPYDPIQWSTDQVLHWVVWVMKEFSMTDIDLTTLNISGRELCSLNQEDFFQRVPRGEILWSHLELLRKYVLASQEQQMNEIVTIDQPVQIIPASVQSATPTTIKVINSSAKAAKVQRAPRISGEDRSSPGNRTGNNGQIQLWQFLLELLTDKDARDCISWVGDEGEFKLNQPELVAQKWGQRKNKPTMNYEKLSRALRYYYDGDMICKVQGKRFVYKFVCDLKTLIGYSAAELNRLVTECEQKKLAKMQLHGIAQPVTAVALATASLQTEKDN
# Summary of the method: as §1
# ERG = biological target: T3, ERG (Homo sapiens, UniProt P11308 1-479)
# T3 sequence: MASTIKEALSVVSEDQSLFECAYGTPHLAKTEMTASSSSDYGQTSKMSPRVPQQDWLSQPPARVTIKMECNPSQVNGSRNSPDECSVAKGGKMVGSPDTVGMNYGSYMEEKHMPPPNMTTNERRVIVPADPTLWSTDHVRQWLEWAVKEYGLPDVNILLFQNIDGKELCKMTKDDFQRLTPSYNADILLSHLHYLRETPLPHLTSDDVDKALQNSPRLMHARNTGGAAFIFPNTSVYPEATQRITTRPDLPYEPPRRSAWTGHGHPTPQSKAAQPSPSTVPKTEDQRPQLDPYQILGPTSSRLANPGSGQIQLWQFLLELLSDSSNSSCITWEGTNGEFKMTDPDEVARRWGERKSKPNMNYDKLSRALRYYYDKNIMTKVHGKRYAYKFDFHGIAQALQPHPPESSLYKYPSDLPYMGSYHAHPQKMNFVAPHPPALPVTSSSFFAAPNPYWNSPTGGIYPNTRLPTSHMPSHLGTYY
# Summary of the method: as §1
# EHF = biological target: T4, EHF (Homo sapiens, UniProt Q9NZC4 1-300)
# T4 sequence: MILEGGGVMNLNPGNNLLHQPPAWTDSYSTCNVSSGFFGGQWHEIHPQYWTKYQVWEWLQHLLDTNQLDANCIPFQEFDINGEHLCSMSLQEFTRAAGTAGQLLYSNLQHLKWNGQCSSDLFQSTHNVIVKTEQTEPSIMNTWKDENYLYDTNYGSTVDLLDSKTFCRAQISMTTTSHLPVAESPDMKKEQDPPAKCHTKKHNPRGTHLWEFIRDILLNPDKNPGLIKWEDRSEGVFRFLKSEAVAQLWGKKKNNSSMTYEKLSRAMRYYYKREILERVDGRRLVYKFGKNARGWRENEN
# Summary of the method: as §1
# SPI1 = SPI1 (Homo sapiens, UniProt P17947 1-270)
# Summary of the method: as §1
# ETV5 = ETV5 (Homo sapiens, UniProt P41161 1-510)
# Summary of the method: as §1
# SPIC = biological target: T5, SPIC (Homo sapiens, UniProt Q8N5J4 1-248)
# T5 sequence: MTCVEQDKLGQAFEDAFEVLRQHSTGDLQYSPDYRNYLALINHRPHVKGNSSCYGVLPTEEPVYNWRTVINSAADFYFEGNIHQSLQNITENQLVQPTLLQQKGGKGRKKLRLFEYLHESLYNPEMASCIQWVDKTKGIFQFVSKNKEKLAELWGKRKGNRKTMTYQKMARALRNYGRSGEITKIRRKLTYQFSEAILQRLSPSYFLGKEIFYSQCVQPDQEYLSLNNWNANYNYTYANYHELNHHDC
# Summary of the method: as §1
# ERF = biological target: T6, ERF (Homo sapiens, UniProt P50548 1-548)
# T6 sequence: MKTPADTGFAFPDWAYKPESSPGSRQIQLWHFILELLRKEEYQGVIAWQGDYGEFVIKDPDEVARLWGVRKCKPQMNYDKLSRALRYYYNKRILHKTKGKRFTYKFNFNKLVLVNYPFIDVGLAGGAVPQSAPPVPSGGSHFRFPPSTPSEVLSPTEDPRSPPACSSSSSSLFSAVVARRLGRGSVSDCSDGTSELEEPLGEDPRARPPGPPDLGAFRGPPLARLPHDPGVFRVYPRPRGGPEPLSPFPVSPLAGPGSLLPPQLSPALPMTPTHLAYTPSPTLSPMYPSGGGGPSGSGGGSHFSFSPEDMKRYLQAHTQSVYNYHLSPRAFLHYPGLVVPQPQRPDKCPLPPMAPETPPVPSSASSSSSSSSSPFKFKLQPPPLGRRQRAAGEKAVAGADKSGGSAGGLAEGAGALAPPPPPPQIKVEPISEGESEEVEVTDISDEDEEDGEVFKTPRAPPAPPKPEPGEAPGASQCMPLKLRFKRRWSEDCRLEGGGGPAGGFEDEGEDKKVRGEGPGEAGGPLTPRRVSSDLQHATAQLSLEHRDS
# Summary of the method: as §1
# ETV3L = biological target: T7, ETV3L (Homo sapiens, UniProt Q6ZN32 1-361)
# T7 sequence: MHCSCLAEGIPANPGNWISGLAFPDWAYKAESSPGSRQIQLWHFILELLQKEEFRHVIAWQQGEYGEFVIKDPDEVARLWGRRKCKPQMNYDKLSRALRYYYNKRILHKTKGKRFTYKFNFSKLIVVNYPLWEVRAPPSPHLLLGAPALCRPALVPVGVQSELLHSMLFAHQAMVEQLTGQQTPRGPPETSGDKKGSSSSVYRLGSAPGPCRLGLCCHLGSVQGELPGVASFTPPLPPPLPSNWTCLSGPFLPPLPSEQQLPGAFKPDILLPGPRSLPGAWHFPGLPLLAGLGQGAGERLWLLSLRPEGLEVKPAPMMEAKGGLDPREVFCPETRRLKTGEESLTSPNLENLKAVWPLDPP
# Summary of the method: as §1
# ETS2 = biological target: T8, ETS2 (Homo sapiens, UniProt P15036 1-469)
# T8 sequence: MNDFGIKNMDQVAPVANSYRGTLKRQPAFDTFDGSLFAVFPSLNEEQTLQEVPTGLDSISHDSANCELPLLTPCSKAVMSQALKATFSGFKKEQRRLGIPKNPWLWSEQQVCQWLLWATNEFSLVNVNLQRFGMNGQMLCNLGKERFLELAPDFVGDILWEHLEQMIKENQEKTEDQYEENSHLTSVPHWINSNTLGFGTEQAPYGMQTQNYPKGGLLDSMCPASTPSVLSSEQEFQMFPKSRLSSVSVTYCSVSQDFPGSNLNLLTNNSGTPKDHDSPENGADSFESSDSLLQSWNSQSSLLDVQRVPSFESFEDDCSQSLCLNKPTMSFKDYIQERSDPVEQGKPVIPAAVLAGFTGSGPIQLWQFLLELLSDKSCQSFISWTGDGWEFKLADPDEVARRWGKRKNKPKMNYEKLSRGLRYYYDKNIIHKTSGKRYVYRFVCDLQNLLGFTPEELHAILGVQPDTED
# Summary of the method: as §1
# SPDEF = biological target: T9, SPDEF (Homo sapiens, UniProt O95238 1-335)
# T9 sequence: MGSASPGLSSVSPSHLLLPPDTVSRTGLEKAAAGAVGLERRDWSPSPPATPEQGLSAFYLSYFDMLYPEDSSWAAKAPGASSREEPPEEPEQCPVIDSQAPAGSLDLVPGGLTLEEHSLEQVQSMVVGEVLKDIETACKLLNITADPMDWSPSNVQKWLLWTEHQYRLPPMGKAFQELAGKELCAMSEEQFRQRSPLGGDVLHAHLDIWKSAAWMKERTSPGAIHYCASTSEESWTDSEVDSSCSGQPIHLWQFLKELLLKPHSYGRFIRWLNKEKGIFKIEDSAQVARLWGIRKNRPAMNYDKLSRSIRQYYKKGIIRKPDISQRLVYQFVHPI
# Summary of the method: as §1
# ETV6 = ETV6 (Homo sapiens, UniProt P41212 1-452)
# Summary of the method: as §1
# ETV6, sequence (P41212 whole entry): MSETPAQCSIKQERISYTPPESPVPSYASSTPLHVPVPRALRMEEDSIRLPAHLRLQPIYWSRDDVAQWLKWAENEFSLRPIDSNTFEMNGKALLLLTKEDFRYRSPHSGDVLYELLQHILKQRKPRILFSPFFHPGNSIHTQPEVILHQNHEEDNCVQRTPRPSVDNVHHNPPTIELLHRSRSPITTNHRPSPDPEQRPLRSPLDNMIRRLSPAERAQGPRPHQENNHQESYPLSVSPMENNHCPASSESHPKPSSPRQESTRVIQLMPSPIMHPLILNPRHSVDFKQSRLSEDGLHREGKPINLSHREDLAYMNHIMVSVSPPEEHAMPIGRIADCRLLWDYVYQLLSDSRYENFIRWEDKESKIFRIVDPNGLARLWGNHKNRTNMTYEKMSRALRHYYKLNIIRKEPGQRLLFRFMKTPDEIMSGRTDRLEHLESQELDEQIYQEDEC
# ETV5, sequence (P41161 whole entry): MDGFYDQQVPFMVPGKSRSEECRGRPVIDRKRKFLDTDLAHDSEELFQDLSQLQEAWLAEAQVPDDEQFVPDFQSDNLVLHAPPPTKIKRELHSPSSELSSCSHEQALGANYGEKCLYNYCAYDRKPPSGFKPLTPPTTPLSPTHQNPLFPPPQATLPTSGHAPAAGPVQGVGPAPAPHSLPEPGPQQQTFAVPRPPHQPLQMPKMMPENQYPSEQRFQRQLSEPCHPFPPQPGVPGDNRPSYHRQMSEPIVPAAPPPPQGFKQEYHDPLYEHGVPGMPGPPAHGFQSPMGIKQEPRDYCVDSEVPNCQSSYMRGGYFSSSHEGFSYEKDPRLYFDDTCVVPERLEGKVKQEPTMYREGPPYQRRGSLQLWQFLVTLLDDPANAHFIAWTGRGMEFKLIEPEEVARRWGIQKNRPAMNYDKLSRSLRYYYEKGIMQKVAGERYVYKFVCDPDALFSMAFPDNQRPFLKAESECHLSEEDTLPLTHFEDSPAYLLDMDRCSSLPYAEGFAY
sequence,measurement,setting,value
GTAGTT,binding signal,FLI1,"1.1 fold enrichment (6-mer frequency, TF over GST control)"
same,binding signal,GABPA,"1.05 fold enrichment (6-mer frequency, TF over GST control)"
same,binding signal,ERG,"1.01 fold enrichment (6-mer frequency, TF over GST control)"
same,binding signal,EHF,"1.07 fold enrichment (6-mer frequency, TF over GST control)"
same,binding signal,SPI1,"1.01 fold enrichment (6-mer frequency, TF over GST control)"
same,binding signal,ETV5,"1.04 fold enrichment (6-mer frequency, TF over GST control)"
same,binding signal,SPIC,"1.05 fold enrichment (6-mer frequency, TF over GST control)"
same,binding signal,ERF,"1.07 fold enrichment (6-mer frequency, TF over GST control)"
same,binding signal,ETV3L,"1.01 fold enrichment (6-mer frequency, TF over GST control)"
same,binding signal,ETS2,"1.02 fold enrichment (6-mer frequency, TF over GST control)"
same,binding signal,SPDEF,"1.05 fold enrichment (6-mer frequency, TF over GST control)"
same,binding signal,ETV6,"1.08 fold enrichment (6-mer frequency, TF over GST control)"

# — paper PMC7862700, “An all-to-all approach to the identification of sequence-specific readers for epigenetic DNA modifications on cytosine”
